This is an account of results in PMC7862700, “An all-to-all approach to the identification of sequence-specific readers for epigenetic DNA modifications on cytosine”.

Assay in all cases: DAPPL (digital affinity profiling via proximity ligation, sequencing); 10 mM Tris-HCl pH 7.5, 50 mM NaCl, 1 mM DTT, 4% glycerol, room temperature, 30 min; GST-TFs on glutathione beads, 16-mer random dsDNA library, 0.1% formaldehyde crosslink after washing; high values mean tight binding
In one test the target is T1, FEV (Homo sapiens, UniProt Q99581 1-238).
T1 sequence: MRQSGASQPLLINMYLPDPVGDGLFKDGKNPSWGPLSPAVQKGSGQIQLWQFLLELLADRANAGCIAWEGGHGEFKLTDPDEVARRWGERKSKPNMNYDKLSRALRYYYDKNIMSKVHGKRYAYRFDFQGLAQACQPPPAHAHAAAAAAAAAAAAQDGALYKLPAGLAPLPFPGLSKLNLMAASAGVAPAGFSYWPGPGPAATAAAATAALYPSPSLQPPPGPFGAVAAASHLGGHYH
Particulars: protein: recombinant; tags: N-terminal GST; dsDNA, one strand shown. A digest of the protocol: (§1)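 Binding signal is each hexamer's read frequency for a factor divided by its frequency in the tag-only sample. The factors were GST-fused human transcription factors from yeast, captured on glutathione beads, DNA-barcoded and pooled with that sample. Pools were incubated with 200 nmole of a random double-stranded 16-mer DNA library in Tris/NaCl/DTT/glycerol buffer at room temperature for 30 min, then washed, crosslinked with 0.1% formaldehyde, proximity-ligated with BsaI/T4 ligase (1 h, 37 °C), PCR-amplified and sequenced on an Illumina NextSeq500.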

For another test, the target named is ETV5 (Homo sapiens, UniProt P41161 1-510). Particulars: protein: recombinant; tags: N-terminal GST; dsDNA, one strand shown. The procedure, abridged:
as §1

Another test deals with HSF1 (Homo sapiens, UniProt Q00613 1-529). Particulars: protein: recombinant; tags: N-terminal GST; chain copies: 3; dsDNA, one strand shown. The procedure, abridged:
as §1

Another test concerns the target T2, SPIC (Homo sapiens, UniProt Q8N5J4 1-248).
T2 sequence: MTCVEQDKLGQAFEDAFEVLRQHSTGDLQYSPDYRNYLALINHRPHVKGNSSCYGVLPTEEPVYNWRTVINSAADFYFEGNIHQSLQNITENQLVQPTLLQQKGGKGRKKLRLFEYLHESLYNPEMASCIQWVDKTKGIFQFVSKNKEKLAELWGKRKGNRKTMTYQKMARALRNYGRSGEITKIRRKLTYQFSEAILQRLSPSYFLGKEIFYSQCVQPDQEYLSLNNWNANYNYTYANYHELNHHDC
The settings on record: protein: recombinant; tags: N-terminal GST; dsDNA, one strand shown. A digest of the protocol: as §1

The target of another test is ELF4 (Homo sapiens, UniProt Q99607 1-663). The settings on record: protein: recombinant; tags: N-terminal GST; dsDNA, one strand shown. A digest of the protocol:
as §1

The next test has as its target T3, ELK4 (Homo sapiens, UniProt P28324-2 1-405).
T3 sequence: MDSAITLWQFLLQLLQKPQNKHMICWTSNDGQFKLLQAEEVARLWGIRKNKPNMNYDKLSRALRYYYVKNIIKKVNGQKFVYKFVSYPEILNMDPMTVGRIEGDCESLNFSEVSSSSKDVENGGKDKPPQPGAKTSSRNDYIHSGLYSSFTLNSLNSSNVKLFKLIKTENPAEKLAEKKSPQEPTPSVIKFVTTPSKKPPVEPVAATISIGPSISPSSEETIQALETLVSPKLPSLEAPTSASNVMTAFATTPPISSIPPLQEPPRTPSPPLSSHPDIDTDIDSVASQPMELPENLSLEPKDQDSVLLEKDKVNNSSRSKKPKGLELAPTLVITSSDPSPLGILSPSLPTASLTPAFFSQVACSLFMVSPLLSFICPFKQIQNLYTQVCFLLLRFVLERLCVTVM
Particulars: protein: recombinant; tags: N-terminal GST; dsDNA, one strand shown. The procedure, abridged: as §1

The target in another test is T4, ETV2 (Homo sapiens, UniProt O00321 1-342).
T4 sequence: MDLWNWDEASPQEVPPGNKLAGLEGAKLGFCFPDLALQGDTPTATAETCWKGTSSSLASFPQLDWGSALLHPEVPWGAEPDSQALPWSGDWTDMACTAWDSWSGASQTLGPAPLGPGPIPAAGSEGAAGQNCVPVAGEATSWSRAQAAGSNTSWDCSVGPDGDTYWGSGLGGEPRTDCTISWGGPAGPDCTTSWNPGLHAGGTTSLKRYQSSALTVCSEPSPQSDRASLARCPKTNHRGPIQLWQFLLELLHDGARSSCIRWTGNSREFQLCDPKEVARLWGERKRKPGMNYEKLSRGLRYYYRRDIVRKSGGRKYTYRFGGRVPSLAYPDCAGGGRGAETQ
Particulars: protein: recombinant; tags: N-terminal GST; dsDNA, one strand shown. The procedure, abridged:
as §1

The next test deals with T5, ELF3 (Homo sapiens, UniProt P78545 1-371).
T5 sequence: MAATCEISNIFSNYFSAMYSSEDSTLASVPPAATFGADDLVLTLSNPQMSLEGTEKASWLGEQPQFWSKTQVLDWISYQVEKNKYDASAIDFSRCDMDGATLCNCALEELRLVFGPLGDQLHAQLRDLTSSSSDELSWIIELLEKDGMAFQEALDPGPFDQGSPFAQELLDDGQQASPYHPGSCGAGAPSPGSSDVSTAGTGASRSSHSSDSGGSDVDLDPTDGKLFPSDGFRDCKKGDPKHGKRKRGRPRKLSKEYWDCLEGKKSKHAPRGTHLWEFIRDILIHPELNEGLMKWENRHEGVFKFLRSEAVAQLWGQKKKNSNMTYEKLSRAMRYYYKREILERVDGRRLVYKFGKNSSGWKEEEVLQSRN
Particulars: protein: recombinant; tags: N-terminal GST; dsDNA, one strand shown. The procedure, abridged: as §1

The target of another test is CRX (Homo sapiens, UniProt O43186 1-299). Particulars: protein: recombinant; tags: N-terminal GST; dsDNA, one strand shown. A digest of the protocol: as §1
The target of another test is ETV1 (Homo sapiens, UniProt P50549 1-477). The settings on record: protein: recombinant; tags: N-terminal GST; dsDNA, one strand shown. A digest of the protocol: as §1
The next test concerns the target T6, ERF (Homo sapiens, UniProt P50548 1-548).
T6 sequence: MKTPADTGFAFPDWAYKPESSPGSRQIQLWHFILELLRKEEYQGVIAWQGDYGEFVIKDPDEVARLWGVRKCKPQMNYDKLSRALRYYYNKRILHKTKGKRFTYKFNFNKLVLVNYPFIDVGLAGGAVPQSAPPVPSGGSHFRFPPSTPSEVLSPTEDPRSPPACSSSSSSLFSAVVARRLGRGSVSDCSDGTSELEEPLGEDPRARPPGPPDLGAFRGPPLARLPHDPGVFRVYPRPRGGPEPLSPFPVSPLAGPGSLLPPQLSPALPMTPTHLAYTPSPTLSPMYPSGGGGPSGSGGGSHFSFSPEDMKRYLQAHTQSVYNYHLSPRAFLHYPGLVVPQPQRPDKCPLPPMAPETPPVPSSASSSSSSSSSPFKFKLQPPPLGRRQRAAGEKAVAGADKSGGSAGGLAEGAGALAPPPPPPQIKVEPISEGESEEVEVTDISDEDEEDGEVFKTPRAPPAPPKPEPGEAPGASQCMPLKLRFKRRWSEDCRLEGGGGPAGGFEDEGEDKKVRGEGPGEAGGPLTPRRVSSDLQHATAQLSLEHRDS
The settings on record: protein: recombinant; tags: N-terminal GST; dsDNA, one strand shown. A digest of the protocol: as §1

For another test, the target named is T7, ETV3L (Homo sapiens, UniProt Q6ZN32 1-361).
T7 sequence: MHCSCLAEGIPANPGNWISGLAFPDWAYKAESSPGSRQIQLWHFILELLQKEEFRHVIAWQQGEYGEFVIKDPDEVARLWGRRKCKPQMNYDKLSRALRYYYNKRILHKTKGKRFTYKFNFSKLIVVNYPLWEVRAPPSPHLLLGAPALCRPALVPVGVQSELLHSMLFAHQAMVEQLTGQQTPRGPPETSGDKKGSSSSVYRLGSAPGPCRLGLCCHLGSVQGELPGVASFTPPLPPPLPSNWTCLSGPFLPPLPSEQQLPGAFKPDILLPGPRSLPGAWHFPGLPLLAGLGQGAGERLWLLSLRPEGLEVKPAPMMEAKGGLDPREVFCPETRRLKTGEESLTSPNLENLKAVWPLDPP
Particulars: protein: recombinant; tags: N-terminal GST; dsDNA, one strand shown. A digest of the protocol:
as §1

The target of a further test is T8, ETS2 (Homo sapiens, UniProt P15036 1-469).
T8 sequence: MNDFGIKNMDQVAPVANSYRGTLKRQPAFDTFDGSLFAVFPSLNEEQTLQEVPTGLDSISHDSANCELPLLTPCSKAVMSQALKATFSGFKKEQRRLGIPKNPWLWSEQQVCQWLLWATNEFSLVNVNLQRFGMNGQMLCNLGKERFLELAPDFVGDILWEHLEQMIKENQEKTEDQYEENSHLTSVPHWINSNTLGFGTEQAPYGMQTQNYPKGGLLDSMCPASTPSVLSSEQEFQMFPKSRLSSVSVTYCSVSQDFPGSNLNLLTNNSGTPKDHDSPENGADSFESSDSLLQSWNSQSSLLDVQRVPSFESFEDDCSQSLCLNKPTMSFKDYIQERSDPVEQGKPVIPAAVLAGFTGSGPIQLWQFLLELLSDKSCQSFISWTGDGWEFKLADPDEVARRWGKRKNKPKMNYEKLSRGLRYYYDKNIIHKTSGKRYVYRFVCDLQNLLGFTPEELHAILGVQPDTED
Particulars: protein: recombinant; tags: N-terminal GST; dsDNA, one strand shown. The procedure, abridged: as §1

In a further test the target is T9, SPDEF (Homo sapiens, UniProt O95238 1-335).
T9 sequence: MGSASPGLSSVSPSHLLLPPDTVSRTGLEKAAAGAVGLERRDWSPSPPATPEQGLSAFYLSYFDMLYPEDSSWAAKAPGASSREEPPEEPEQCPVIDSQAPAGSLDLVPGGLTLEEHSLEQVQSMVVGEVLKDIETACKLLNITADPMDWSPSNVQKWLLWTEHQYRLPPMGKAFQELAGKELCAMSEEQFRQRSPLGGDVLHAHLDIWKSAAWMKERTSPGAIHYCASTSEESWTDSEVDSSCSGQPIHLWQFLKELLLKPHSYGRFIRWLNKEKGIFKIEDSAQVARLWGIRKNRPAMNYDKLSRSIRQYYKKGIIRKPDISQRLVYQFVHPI
Particulars: protein: recombinant; tags: N-terminal GST; dsDNA, one strand shown. The procedure, abridged: as §1

For a further test, the target named is T10, ETV7 (Homo sapiens, UniProt Q9Y603 1-341).
T10 sequence: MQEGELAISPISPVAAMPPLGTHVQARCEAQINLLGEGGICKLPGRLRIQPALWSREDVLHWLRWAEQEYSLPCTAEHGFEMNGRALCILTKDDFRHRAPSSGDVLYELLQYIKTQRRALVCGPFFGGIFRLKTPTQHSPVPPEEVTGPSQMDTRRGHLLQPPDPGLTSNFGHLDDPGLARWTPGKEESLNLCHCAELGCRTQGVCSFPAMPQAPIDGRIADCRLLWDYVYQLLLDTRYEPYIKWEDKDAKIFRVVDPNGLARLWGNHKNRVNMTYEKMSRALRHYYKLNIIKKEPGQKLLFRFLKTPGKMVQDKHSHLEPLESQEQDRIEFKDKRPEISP
Particulars: protein: recombinant; tags: N-terminal GST; dsDNA, one strand shown. The procedure, abridged:
as §1

For a further test, the target named is T11, ELF5 (Homo sapiens, UniProt Q9UKW6-2 1-255).
T11 sequence: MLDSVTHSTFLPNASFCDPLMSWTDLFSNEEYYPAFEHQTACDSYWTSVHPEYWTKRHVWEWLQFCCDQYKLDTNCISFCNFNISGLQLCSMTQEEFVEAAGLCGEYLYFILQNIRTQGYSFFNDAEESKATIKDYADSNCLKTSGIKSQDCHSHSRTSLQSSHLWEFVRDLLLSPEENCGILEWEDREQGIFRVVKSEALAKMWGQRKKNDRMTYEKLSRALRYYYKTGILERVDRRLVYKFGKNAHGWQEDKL
Particulars: protein: recombinant; tags: N-terminal GST; dsDNA, one strand shown. The procedure, abridged: as §1

The next test deals with T12, ETV3 (Homo sapiens, UniProt P41162-2 1-143).
T12 sequence: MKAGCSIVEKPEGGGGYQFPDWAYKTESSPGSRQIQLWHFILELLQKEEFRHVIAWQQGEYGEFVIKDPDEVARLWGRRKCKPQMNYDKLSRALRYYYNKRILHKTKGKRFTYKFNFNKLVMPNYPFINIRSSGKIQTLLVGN
The settings on record: protein: recombinant; tags: N-terminal GST; dsDNA, one strand shown. The procedure, abridged: as §1

In a further test the target is ETV6 (Homo sapiens, UniProt P41212 1-452). The settings on record: protein: recombinant; tags: N-terminal GST; dsDNA, one strand shown. The procedure, abridged:
as §1

Sequence of ETV5 (P41161 whole entry): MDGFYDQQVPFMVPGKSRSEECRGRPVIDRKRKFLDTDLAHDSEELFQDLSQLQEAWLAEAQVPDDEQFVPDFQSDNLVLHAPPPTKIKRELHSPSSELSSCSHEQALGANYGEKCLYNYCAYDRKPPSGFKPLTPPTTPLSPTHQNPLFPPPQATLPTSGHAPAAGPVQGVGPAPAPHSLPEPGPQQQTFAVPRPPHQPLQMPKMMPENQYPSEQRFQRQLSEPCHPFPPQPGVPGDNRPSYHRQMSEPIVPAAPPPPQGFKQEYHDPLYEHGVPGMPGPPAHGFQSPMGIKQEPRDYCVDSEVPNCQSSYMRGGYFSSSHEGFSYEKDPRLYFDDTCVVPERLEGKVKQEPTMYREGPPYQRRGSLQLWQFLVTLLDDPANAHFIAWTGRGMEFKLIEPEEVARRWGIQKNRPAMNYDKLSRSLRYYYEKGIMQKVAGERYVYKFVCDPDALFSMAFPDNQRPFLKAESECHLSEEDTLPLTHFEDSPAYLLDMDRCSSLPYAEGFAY
Sequence of ETV1 (P50549 whole entry): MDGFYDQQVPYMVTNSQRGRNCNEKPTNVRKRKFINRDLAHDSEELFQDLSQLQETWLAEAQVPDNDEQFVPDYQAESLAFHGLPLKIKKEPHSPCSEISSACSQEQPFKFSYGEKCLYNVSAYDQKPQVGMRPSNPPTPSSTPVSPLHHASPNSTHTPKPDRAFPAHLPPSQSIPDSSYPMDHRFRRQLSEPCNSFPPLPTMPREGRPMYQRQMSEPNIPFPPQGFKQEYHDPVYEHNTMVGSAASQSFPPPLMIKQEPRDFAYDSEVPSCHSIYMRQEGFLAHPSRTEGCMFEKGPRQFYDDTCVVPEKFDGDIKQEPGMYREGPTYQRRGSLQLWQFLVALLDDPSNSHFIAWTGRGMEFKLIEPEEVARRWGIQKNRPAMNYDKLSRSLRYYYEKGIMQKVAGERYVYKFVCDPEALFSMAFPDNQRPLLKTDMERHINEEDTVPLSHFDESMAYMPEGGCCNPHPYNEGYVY
Sequence of ETV6 (P41212 whole entry): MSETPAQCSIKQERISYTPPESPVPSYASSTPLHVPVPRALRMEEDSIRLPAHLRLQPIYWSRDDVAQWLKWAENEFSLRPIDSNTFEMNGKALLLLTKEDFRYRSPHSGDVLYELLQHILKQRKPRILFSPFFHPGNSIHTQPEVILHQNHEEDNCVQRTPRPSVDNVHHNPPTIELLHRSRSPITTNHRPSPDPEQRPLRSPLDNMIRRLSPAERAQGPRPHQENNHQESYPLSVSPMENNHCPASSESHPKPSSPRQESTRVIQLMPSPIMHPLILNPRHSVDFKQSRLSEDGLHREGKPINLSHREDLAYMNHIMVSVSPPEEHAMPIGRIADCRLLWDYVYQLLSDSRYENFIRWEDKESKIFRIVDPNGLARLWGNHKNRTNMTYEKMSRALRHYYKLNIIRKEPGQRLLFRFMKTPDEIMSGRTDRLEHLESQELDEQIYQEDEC
Sequence of ELF4 (Q99607 whole entry): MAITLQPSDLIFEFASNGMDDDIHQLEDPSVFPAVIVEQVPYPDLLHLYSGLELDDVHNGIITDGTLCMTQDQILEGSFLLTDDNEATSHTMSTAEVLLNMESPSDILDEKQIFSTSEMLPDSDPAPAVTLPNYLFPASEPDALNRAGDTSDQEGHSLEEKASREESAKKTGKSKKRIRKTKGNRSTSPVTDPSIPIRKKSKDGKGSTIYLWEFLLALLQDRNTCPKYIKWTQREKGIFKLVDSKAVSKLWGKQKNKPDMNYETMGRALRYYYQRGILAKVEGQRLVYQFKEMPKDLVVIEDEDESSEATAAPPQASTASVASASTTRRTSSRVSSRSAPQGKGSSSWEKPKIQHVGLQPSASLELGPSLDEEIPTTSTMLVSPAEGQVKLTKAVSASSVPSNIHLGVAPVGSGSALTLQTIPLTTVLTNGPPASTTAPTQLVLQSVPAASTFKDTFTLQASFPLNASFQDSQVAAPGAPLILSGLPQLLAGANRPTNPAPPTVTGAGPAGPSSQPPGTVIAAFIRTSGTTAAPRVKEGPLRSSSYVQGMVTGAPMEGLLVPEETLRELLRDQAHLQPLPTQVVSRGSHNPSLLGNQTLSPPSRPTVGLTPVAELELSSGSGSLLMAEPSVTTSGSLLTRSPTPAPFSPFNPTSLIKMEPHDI
Sequence of HSF1 (Q00613 whole entry): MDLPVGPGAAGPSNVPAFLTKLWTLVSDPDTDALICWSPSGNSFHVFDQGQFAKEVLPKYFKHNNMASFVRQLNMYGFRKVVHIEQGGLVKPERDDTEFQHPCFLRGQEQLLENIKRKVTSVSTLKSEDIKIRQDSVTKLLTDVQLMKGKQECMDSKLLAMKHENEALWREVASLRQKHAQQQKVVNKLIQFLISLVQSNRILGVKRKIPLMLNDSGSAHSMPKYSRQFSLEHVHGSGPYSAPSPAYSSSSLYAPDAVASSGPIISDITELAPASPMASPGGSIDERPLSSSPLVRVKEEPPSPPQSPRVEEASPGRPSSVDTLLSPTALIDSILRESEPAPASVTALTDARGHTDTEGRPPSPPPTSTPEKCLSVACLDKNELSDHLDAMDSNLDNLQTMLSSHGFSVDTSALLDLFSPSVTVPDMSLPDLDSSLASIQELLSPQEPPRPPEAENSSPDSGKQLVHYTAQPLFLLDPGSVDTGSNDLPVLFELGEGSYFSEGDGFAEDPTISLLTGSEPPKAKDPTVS
Sequence of CRX (O43186 whole entry): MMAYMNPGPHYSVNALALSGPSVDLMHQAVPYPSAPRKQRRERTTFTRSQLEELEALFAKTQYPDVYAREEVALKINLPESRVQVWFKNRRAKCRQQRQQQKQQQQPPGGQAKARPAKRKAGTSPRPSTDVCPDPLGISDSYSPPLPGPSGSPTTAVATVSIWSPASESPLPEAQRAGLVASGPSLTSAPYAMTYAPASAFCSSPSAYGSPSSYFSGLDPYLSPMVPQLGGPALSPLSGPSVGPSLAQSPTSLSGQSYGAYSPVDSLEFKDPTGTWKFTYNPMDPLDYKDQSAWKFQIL

Turning to ATACAT, the binding signal in the test with FEV is 1.29 fold enrichment (6-mer frequency, TF over GST control); in the test with ETV5, 1.23 fold enrichment (6-mer frequency, TF over GST control); in the test with HSF1, 1.01 fold enrichment (6-mer frequency, TF over GST control); with SPIC, 1.15 fold enrichment (6-mer frequency, TF over GST control); in the test with ELF4, 1.33 fold enrichment (6-mer frequency, TF over GST control); with ELK4, 1.31 fold enrichment (6-mer frequency, TF over GST control). Also, the binding signal with ETV2 was 1.33 fold enrichment (6-mer frequency, TF over GST control); with ELF3, 1.15 fold enrichment (6-mer frequency, TF over GST control); in the test with CRX, 1.06 fold enrichment (6-mer frequency, TF over GST control); with ETV1 it was 1.33 fold enrichment (6-mer frequency, TF over GST control); in the test with ERF, 1.27 fold enrichment (6-mer frequency, TF over GST control); in the test with ETV3L, 1.2 fold enrichment (6-mer frequency, TF over GST control). Also, the binding signal in the test with ETS2 was 1.24 fold enrichment (6-mer frequency, TF over GST control); in the test with SPDEF, 1.6 fold enrichment (6-mer frequency, TF over GST control); in the test with ETV7, 1.36 fold enrichment (6-mer frequency, TF over GST control); with ELF5, 1.29 fold enrichment (6-mer frequency, TF over GST control); with ETV3, 1.26 fold enrichment (6-mer frequency, TF over GST control); in the test with ETV6 it was 1.28 fold enrichment (6-mer frequency, TF over GST control).
